Results reported in PubChem BioAssay (NCATS).
Results filed as inconclusive are left out. The source made the active and inactive calls. Unless noted, calls come from the whole dose curve; as a rule, active = well fitted curve in the direction sought with a large enough effect; inconclusive = small, poorly fitted or top-dose-only effect, or another doubt; inactive = no such curve, though single readings can be large; an effect the other way counts as inactive or inconclusive.

Legend:
[1] = molecular target: ATP-dependent 6-phosphofructokinase (Trypanosoma brucei brucei) (UniProt O15648); assay: qHTS Assay to Find Inhibitors of T. brucei phosphofructokinase: hit validation (AID 492961);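 note: luminescence reports ADP formed as PFK phosphorylates fructose-6-phosphate with ATP; % is set by controls: 0 for no effect and ±100 for the full control effect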
Summary of the method: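 PFK 1.25 nM, F6P 0.5 mM, ATP 0.1 mM, MgCl2 5 mM, 0.1 M TEA pH 8.0, Tween20 0.01%, BSA 0.1%; 45 min RT. ADP-Glo two-step detection, luminescence. qHTS titration; curve fitting with curve-class categorization.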

[2] = molecular target: Ubiquitin carboxyl-terminal hydrolase 1 (Homo sapiens) (UniProt O94782); assay: Inhibitors of USP1/UAF1: Pilot qHTS (AID 504865); note: potency is the fitted concentration of half-maximal effect; nearly all actives have a fitted effect of over 35% in size
Summary of the method: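 USP1/UAF1 complex at 1 nM preincubated 15 min at room temperature with compound, then Ub-Rho substrate added at 150 nM final. Fluorescence (480/540 nm) read kinetically in 50 mM HEPES pH 7.8, 0.5 mM EDTA, 1 mM TCEP, 0.1 mg/ml BSA, 0.01% Tween-20.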

[3] = S16 Schwann cell viability assay (CellTiter-Glo assay) (AID 624031);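 note: cellular ATP luminescence as a viability measure; plate controls were DMSO-treated cells for no effect and cell-free wells for full effect; nearly all actives have a fitted effect of over 70% in size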
Summary of the method: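 Native S16 rat Schwann cells, 500-750 cells/well in DMEM with 10% FBS, dosed with compound after overnight culture and incubated 24h at 37 degree Celsius/5% CO2. Viability by CellTiter-Glo luminescence; % activity normalized to no-cell wells and DMSO-treated cells.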

[4] = S16 Schwann cell PMP22 intronic element firefly luciferase assay (AID 624032); note: potency is the fitted concentration of half-maximal effect; nearly all actives have a fitted effect of over 30% in size
Summary of the method: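 Rat S16 Schwann cells stably carrying a PMP22 intronic element-driven Fluc reporter were seeded overnight, then exposed to compounds for 24 h at 37 °C. Luminescence was normalized to PTC124 (positive control) and DMSO (0% activity).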

[5] = S16 Schwann cell PMP22 intronic element beta-lactamase assay (AID 624044; calls by dose curve;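 note: 0% = DMSO and -100% = potassium clavulanate positive control; nearly all actives have a fitted effect of over 15% in size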)
Summary of the method: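 Rat S16 Schwann cells with beta-Lac driven by a PMP22 intronic element, compound-treated 24 h at 37 °C. LiveBLAzer FRET B/G read: 460 nm normalized to potassium clavulanate vs DMSO; 535 nm FRET as viability; concentration-effect curves classified.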

[6] = qHTS to identify inhibitors of the type 1 interferon - major histocompatibility complex class I in skeletal muscle: primary screen against the NCATS Mechanism Interrogation Plate v5.0 (MIPE) Libary (AID 1347411); note: potency is the fitted concentration of half-maximal effect; nearly all actives have a fitted effect of over 65% in size
Summary of the method: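 Immortalized human myoblasts (C25cl48) with HiBit knocked into endogenous HLA-B*08:01 were stimulated with 4 ng/ml IFN-beta and given compounds in 11-point 1:3 titration from 46 uM. After 24 h at 37 C, lytic HiBiT luminescence was read.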

[7] = molecular target: Glutathione peroxidase 1 (Homo sapiens) (UniProt P07203); assay: Primary qHTS Assay for Inhibitors of Recombinant Selenoprotein Glutathione Peroxidase 1 (GPX1) (AID 1845191); note: nearly all actives have a fitted effect of over 65% in size
Summary of the method: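 Recombinant GPX1 (10 nM final) was preincubated with compound for 30 min at room temperature, then reacted with 1 mM GSH, 0.5 mM CHP, 0.5 mM NADPH and 100 nM glutathione reductase; NADPH fluorescence (340/450 nm) was read at 0 and 15 min.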

[8] = qHTS drug screen for cell cycle checkpoint inhibitors in PARPi-resistant BRCA-mutant ovarian cancer cell lines. (AID 1963452; calls by dose curve); conditions: PEO1/OlaR viability, CellTiter-Glo luminescence, 96 h, stronger effect = lower value
Summary of the method: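 PEO1, PEO4 and PEO1/OlaR ovarian cancer cells, 600 per well, exposed 96 h at 37C to a dilution series. Viability read by CellTiter-Glo luminescence, normalized to DMSO and empty wells; activity summarized as Z-AUC.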

[9] = qHTS profiling for inhibitors of Plasmodium falciparum proliferation (AID 504749); note: potency is the fitted concentration of half-maximal effect; nearly all actives have a fitted effect of over 60% in size; conditions: P. falciparum in erythrocytes, SYBR Green DNA, 72 h
Summary of the method: (§1)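 Parasite proliferation within erythrocytes, 72 h exposure. Endpoint: SYBR Green I fluorescence after overnight lysis at room temperature. Controls: 0.29 uM artemisinin, DMSO.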

3D7 = assay: as above; conditions: P. falciparum in erythrocytes, SYBR Green DNA, 72 h; series mostly up to 28.7 µM
Summary of the method: as §1

7G8 = assay: as above; conditions: P. falciparum in erythrocytes, SYBR Green DNA, 72 h; series mostly up to 28.7 µM
Summary of the method: as §1

AA1029 = assay: as above; conditions: P. falciparum in erythrocytes, SYBR Green DNA, 72 h; series mostly up to 28.7 µM
Summary of the method: as §1

AS120 = assay: as above; conditions: P. falciparum in erythrocytes, SYBR Green DNA, 72 h; series mostly up to 28.7 µM
Summary of the method: as §1

ATS189 = assay: as above; conditions: P. falciparum in erythrocytes, SYBR Green DNA, 72 h; series mostly up to 28.7 µM
Summary of the method: as §1

ATS95 = assay: as above; conditions: P. falciparum in erythrocytes, SYBR Green DNA, 72 h; series mostly up to 28.7 µM
Summary of the method: as §1

C2A = assay: as above; conditions: P. falciparum in erythrocytes, SYBR Green DNA, 72 h; series mostly up to 28.7 µM
Summary of the method: as §1

CP185 = assay: as above; conditions: P. falciparum in erythrocytes, SYBR Green DNA, 72 h; series mostly up to 28.7 µM
Summary of the method: as §1

CP191 = assay: as above; conditions: P. falciparum in erythrocytes, SYBR Green DNA, 72 h; series mostly up to 28.7 µM
Summary of the method: as §1

CP192 = assay: as above; conditions: P. falciparum in erythrocytes, SYBR Green DNA, 72 h; series mostly up to 28.7 µM
Summary of the method: as §1

CP194 = assay: as above; conditions: P. falciparum in erythrocytes, SYBR Green DNA, 72 h; series mostly up to 28.7 µM
Summary of the method: as §1

CP201 = assay: as above; conditions: P. falciparum in erythrocytes, SYBR Green DNA, 72 h; series mostly up to 28.7 µM
Summary of the method: as §1

CP203 = assay: as above; conditions: P. falciparum in erythrocytes, SYBR Green DNA, 72 h; series mostly up to 28.7 µM
Summary of the method: as §1

CP211 = assay: as above; conditions: P. falciparum in erythrocytes, SYBR Green DNA, 72 h; series mostly up to 28.7 µM
Summary of the method: as §1

CP215 = assay: as above; conditions: P. falciparum in erythrocytes, SYBR Green DNA, 72 h; series mostly up to 28.7 µM
Summary of the method: as §1

CP217 = assay: as above; conditions: P. falciparum in erythrocytes, SYBR Green DNA, 72 h; series mostly up to 28.7 µM
Summary of the method: as §1

CP237 = assay: as above; conditions: P. falciparum in erythrocytes, SYBR Green DNA, 72 h; series mostly up to 28.7 µM
Summary of the method: as §1

CP238 = assay: as above; conditions: P. falciparum in erythrocytes, SYBR Green DNA, 72 h; series mostly up to 28.7 µM
Summary of the method: as §1

CP247 = assay: as above; conditions: P. falciparum in erythrocytes, SYBR Green DNA, 72 h; series mostly up to 28.7 µM
Summary of the method: as §1

CP250 = assay: as above; conditions: P. falciparum in erythrocytes, SYBR Green DNA, 72 h; series mostly up to 28.7 µM
Summary of the method: as §1

CP252 = assay: as above; conditions: P. falciparum in erythrocytes, SYBR Green DNA, 72 h; series mostly up to 28.7 µM
Summary of the method: as §1

ATP-dependent 6-phosphofructokinase (Trypanosoma brucei brucei), sequence (O15648 whole entry, looked up): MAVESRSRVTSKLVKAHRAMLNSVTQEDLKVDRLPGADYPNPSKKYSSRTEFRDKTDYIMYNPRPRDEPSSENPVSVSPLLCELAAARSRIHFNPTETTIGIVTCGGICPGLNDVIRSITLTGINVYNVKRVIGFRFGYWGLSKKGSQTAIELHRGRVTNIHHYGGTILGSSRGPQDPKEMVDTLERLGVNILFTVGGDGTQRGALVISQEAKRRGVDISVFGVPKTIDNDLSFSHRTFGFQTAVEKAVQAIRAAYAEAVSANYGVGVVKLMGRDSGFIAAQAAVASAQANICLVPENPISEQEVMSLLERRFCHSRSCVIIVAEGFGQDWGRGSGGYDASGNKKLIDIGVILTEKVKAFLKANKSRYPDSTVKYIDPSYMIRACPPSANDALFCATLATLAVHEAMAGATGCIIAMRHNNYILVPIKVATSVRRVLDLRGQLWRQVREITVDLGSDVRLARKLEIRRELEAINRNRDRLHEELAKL
Ubiquitin carboxyl-terminal hydrolase 1 (Homo sapiens), sequence (O94782 whole entry, looked up): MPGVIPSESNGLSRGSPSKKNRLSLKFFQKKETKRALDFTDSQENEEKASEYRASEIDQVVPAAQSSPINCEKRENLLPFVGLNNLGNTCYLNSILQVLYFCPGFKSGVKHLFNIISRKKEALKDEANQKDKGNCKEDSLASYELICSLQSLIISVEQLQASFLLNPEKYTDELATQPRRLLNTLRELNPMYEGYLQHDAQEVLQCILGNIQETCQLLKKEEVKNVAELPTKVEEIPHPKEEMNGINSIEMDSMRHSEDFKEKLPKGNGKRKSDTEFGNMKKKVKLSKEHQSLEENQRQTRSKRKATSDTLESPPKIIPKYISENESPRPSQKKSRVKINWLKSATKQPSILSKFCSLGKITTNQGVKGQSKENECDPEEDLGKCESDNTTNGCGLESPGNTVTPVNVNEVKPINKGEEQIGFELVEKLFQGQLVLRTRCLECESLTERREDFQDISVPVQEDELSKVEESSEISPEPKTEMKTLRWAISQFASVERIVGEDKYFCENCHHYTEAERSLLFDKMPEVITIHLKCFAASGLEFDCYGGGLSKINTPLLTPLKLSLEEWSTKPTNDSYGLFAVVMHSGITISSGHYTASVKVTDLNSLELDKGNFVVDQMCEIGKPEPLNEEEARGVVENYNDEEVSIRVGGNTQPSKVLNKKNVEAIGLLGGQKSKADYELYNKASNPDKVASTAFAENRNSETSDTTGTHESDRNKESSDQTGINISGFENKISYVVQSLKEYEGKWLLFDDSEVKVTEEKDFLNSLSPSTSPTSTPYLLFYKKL
Glutathione peroxidase 1 (Homo sapiens), sequence (P07203 whole entry, looked up): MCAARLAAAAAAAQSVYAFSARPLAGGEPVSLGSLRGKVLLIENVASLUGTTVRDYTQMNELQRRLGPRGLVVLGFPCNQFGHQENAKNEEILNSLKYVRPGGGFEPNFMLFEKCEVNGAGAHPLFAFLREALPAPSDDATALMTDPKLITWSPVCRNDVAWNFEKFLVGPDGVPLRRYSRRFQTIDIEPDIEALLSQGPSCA

CO[C@H]1/C=C/O[C@@]2(C)Oc3c(C)c(O)c4c(O)c(c(/C=N\N5CCN(C6CCCC6)CC5)c(O)c4c3C2=O)NC(=O)/C(C)=C\C=C\[C@H](C)[C@H](O)[C@@H](C)[C@@H](O)[C@@H](C)[C@H](OC(C)=O)[C@@H]1C
inactive: outcome [1] | outcome [3] | outcome [5] | Potency [7] | Z-AUC [8] -0.749
active: Potency [2] 56.2 µM | Potency [4] 10.2 µM | Potency [6] 18.6 µM | Potency ([9]; parasite line A) 1.58 µM | Potency ([9]; parasite line B) 0.631 µM | Potency (3D7) 1.26 µM | Potency (7G8) 141 nM | Potency (AA1029) 1.26 µM | Potency (AS120) 126 nM | Potency (ATS189) 1.41 µM | Potency (ATS95) 1.26 µM | Potency (C2A) 2.51 µM | Potency (CP185) 1.58 µM | Potency (CP191) 1 µM | Potency (CP192) 4.78 µM | Potency (CP194) 4.26 µM | Potency (CP201) 5.36 µM | Potency (CP203) 3.79 µM | Potency (CP211) 4.26 µM | Potency (CP215) 4.26 µM | Potency (CP217) 1.41 µM | Potency (CP237) 224 nM | Potency (CP238) 2.24 µM | Potency (CP247) 1.41 µM | Potency (CP250) 3.16 µM | Potency (CP252) 1.41 µM
-0.895: Z-AUC ([8]; measured here: PEO1 parental Z-AUC)
-0.603: Z-AUC ([8]; measured here: PEO4 Z-AUC)
